# Inconclusive results are not listed. Activity calls are given as the source filed them. Rule for the calls, unless noted: active = hit-call score of the fitted dose curve at least 0.9, where 1 is the maximum; inconclusive = response in the unintended direction; inactive = score below 0.9.
# Key:
# [1] = Tanguay_ZF_120hpf_SOMI_legacy: (Legacy) Oregon State University Tanguay Lab 120 Hour Post-fertilization zebrafish Assay for Somite Malformation (AID 2283647)
# In short: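 Somitogenesis defects are recorded as binary calls in whole larvae at 120 hpf after continuous static chemical exposure starting at 6 hpf in dechorionated 5D embryos. DMSO serves as negative control and baseline.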
# [2] = Tanguay_ZF_120hpf_PFIN_legacy: (Legacy) Oregon State University Tanguay Lab 120 Hour Post-fertilization zebrafish Assay for Pectoral Fin Malformation (AID 2283648);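 note: each larva judged yes or no for fin defect by brightfield with dead larvae skipped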
# In short: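 Dechorionated Tropical 5D wild-type zebrafish embryos, one per well, statically exposed from 6 to 120 hpf at 28C with 0.64% DMSO final. Pectoral fin malformation scored present/absent by brightfield at 120 hpf; not scored in dead embryos.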
# [3] = Tanguay_ZF_120hpf_CFIN_legacy: (Legacy) Oregon State University Tanguay Lab 120 Hour Post-fertilization zebrafish Assay for Caudal Fin Malformation (AID 2283649)
# In short: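 Single dechorionated 5D wild-type embryos are dosed at 6 hpf (final DMSO 0.64%) and held statically at 28C. Caudal fin malformation is recorded as present or absent at 120 hpf under brightfield, excluding dead embryos.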
# [4] = Tanguay_ZF_120hpf_PIG_legacy: (Legacy) Oregon State University Tanguay Lab 120 Hour Post-fertilization zebrafish Assay for Pigmentation Malformation (AID 2283650)
# In short: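 Dechorionated Tropical 5D wild-type embryos, one per well from 6 hpf, statically exposed at 28C in the dark until 120 hpf, 0.64% DMSO final. Pigmentation scored present/absent by brightfield microscopy; dead embryos not scored; fitted versus DMSO.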
# [5] = Tanguay_ZF_120hpf_CIRC_legacy: (Legacy) Oregon State University Tanguay Lab 120 Hour Post-fertilization zebrafish Assay for Circulatory Malformation (AID 2283651)
# In short: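 Tropical 5D wild-type embryos, dechorionated with pronase at 4 hpf, were placed singly in wells at 6 hpf and exposed statically at 28C to 120 hpf (0.64% DMSO final). Circulatory malformation was scored present/absent by brightfield microscopy.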
# [6] = Tanguay_ZF_120hpf_SWIM_legacy: (Legacy) Oregon State University Tanguay Lab 120 Hour Post-fertilization zebrafish Assay for Swim Bladder Malformation (AID 2283654);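 note: swim bladder malformation in each larva scored yes or no under brightfield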
# In short: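 Dechorionated wild-type Tropical 5D zebrafish embryos, one per well from 6 hpf, were statically exposed at 28C until 120 hpf in 0.64% DMSO. Swim bladder malformation scored as present/absent by brightfield microscopy; not scored in dead larvae.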
# [7] = Tanguay_ZF_120hpf_TRUN_legacy: (Legacy) Oregon State University Tanguay Lab 120 Hour Post-fertilization zebrafish Assay for Truncated Body (AID 2283655)
# In short: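 Single dechorionated zebrafish embryos received test chemical from 6 hpf in 0.64% DMSO, kept at 28C. At 120 hpf, brightfield inspection noted any truncated body.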
# [8] = Tanguay_ZF_120hpf_NC_legacy: (Legacy) Oregon State University Tanguay Lab 120 Hour Post-fertilization zebrafish Assay for Notochord and Tail Malformation (AID 2283656)
# In short: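 Dechorionated 5D zebrafish, 1/well from 6 hpf; static exposure to 120 hpf, 28C, sealed, dark; final DMSO 0.64% v/v. NC scored binary (present/absent); dead embryos not scored. Fit vs DMSO baseline, gain direction.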
# [9] = tested on: Thyroperoxidase (TPO), gene 54314; assay: CCTE_Simmons_AUR_rTPO: CCTE's Amplex UltraRed Assay for Thyroperoxidase (TPO) Inhibition, Simmons Lab (AID 2283662);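 note: potency for loss of signal meaning inhibition of peroxidase activity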
# In short: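 Rat thyroid microsomal TPO + 25 uM AUR in 200 mM K phosphate; cpd 5 nM–87.5 uM [final], 8 conc, 0.5% DMSO; 300 uM H2O2 starts rxn; 37C dark 30 min; endpoint FI 544/590 nm; n=3.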
# [10] = CCTE_Simmons_CellTiterGLO_HEK293T: Viability Assessment in CCTE's Assays for Thyroperoxidase (TPO) Inhibition, Simmons Lab (AID 2283665);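 for AC50: cells exposed to compound for 24 h before readout; actives reduce ATP signal below DMSO vehicle meaning cytotoxicity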
# In short: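 HEK293T cells in DMEM with 1% FBS were dosed with 8 concentrations (5 nM–87.5 uM final, 0.5% DMSO) for 24 hr at 37C; ATP content was read by CellTiter-Glo luminescence, loss-of-signal versus DMSO, three biological replicates.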
# [11] = Tanguay_ZF_120hpf_TR_legacy: (Legacy) Oregon State University Tanguay Lab 120 Hour Post-fertilization zebrafish Assay for Touch Response (AID 2283667)
# In short: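 Tropical 5D wild-type zebrafish embryos statically exposed to 120 hpf at 28°C, sealed and dark-covered, 0.64% DMSO final; touch response scored as present/absent by brightfield microscopy at 120 hpf. Trimethyltin chloride 5 uM positive control; dead embryos not scored.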
# [12] = STM_H9_OrnithineISnorm_perc: Stemina devTOX quickPredict H9 human embryonic stem cell (hESC)-based Assay for Ornithine (ORN) Metabolite Biomarker, Normalized (AID 2283712; active = hit-call score of the fitted dose curve at least 0.9, where 1 is the maximum; inactive = score below 0.9;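 note: ornithine released into spent medium during last day measured by mass spectrometry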)
# In short: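 Undifferentiated pluripotent H9 hESCs were exposed to compound for 72h, with media and compound replaced every 24h. Ornithine in final 24-h conditioned media was measured by UPLC-HRMS, normalized to 13C-labeled spike-in standard and to median 0.1% DMSO control.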
# [13] = STM_H9_CystineISnorm_perc: Stemina devTOX quickPredict H9 human embryonic stem cell (hESC)-based Assay for Cystine (CYSS) Metabolite Biomarker, Normalized (AID 2283713; active = hit-call score of the fitted dose curve at least 0.9, where 1 is the maximum; inactive = score below 0.9)
# In short: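 Undifferentiated H9 hESCs were exposed to compound for 72h, with medium and compound replaced every 24h. Final-24h conditioned medium was deproteinized and analyzed by UPLC-HRMS. Cystine EIC area was normalized to spiked C13 standard and 0.1% DMSO median.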
# [14] = STM_H9_OrnCyssISnorm_ratio: Stemina devTOX quickPredict H9 human embryonic stem cell (hESC)-based Assay for Ornithine (ORN):Cystine (CYSS) Ratio (AID 2283714)
# In short: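 Undifferentiated H9 hESCs exposed 72 h, media and compound replaced every 24 h; final 24-h conditioned media deproteinized and analysed by UPLC-HRMS against C13 spike-ins. Value is the internal-standard-normalized ORN/CYSS ratio versus 0.1% DMSO.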
# [15] = Tanguay_ZF_120hpf_ActivityScore_legacy: (Legacy) Oregon State University Tanguay Lab 120 Hour Post-fertilization zebrafish Assay Score for Activity (AID 2283742)
# In short: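 Dechorionated Tropical 5D embryos, one per well from 6 hpf, statically exposed to 120 hpf at 28 °C in 0.64% DMSO. Mortality and malformations scored binary by brightfield microscopy; activity score combines 18 endpoints, fitted positively versus DMSO.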
# [16] = CCTE_Padilla_ZF_144hpf_TERATOSCORE: (Legacy) CCTE's 144 Hour Post-fertilization zebrafish Assay Teratoscore, Padilla Lab (AID 2283679; active = hit-call score of the fitted dose curve at least 0.9, where 1 is the maximum; inactive = score below 0.9;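 note: zebrafish embryos with chorions exposed by immersion from 6-8 hpf to 5 dpf with daily renewal; teratogenicity score from eye scoring of death hatching and malformations at 144 hpf; higher score means more developmental defects relative to DMSO baseline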)
# In short: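 Larvae scored by eye at 144 hpf for death, hatching and malformations after a day in clean Hanks'. Before that, daily-renewed exposure at 80 uM (0.4% DMSO, 26C) from roughly 6-8 hpf through 5 dpf, 4 embryos per chemical.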
# [17] = read-out: solute carrier (SLC22A6), SLC22A6 (gene 9356); assay: LTEA_HepaRG_SLC22A6: Life Technologies and Expression Analysis (LTEA) Assay for solute carrier (SLC22A6) using HepaRG (AID 2283653; active = hit-call score of the fitted dose curve at least 0.9, where 1 is the maximum; inactive = score below 0.9); details: mRNA level, 48 h; actives raise or lower the signal
# In short: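 Gene-expression endpoint in HepaRG hepatic cells: duplicate 8-point concentration-response, highest 100 uM, 48 h treatment in serum-free medium with 0.5% DMSO. SLC22A6 expression measured by qRT-PCR, normalised to ACTB/GAPDH/POLR2A.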
# [18] = read-out: solute carrier (SLC10A1), SLC10A1 (gene 6554); assay: LTEA_HepaRG_SLC10A1: Life Technologies and Expression Analysis (LTEA) Assay for solute carrier (SLC10A1) using HepaRG (AID 2283657; active = hit-call score of the fitted dose curve at least 0.9, where 1 is the maximum; inactive = score below 0.9); details: mRNA level, 48 h; actives raise or lower the signal
# In short: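 HepaRG cells (single lot) exposed 48 h in serum-free induction medium, 8-point half-log series from 100 uM top in 0.5% DMSO, duplicate. SLC10A1 mRNA by qRT-PCR normalised to ACTB, GAPDH, POLR2A; bidirectional fit versus DMSO.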
# [19] = read-out: matrix metalloproteinase-1 (MMP1), MMP1 (gene 4312); assay: LTEA_HepaRG_MMP1: Life Technologies and Expression Analysis (LTEA) Assay for matrix metalloproteinase-1 (MMP1) using HepaRG (AID 2283658; active = hit-call score of the fitted dose curve at least 0.9, where 1 is the maximum; inactive = score below 0.9); details: mRNA level, 48 h; actives raise or lower the signal
# In short: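 In this screen, human liver HepaRG cultures receive each chemical in duplicate for 48 h (top 100 uM, 0.5% DMSO). MMP1 expression is then quantified by TaqMan qRT-PCR with ACTB/GAPDH/POLR2A normalization.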
structure (smiles),measurement,setting,value
Cc1ccc(N)cc1,outcome,[1],inactive
same,outcome,[2],inactive
same,outcome,[3],inactive
same,outcome,[4],inactive
same,outcome,[5],inactive
same,outcome,[6],inactive
same,outcome,[7],inactive
same,outcome,[8],inactive
same,AC50,[9],0.0844 µM (active)
same,outcome,[10],inactive
same,outcome,[11],inactive
same,AC50,[12],61.2 µM (active)
same,AC50,[13],23.1 µM (active)
same,AC50,[14],30.4 µM (active)
same,outcome,[15],inactive
COC(=O)Nc1nc2ccccc2[nH]1,outcome,[1],inactive
same,outcome,[2],inactive
same,outcome,[3],inactive
same,outcome,[4],inactive
same,outcome,[5],inactive
same,outcome,[6],inactive
same,outcome,[7],inactive
same,outcome,[8],inactive
same,AC50,[9],24.5 µM (active)
same,AC50,[10],1.41 µM (active)
same,outcome,[11],inactive
same,AC50,[16],2.61 µM (active)
same,outcome,[12],inactive
same,AC50,[13],10 µM (active)
same,AC50,[14],6.5 µM (active)
same,outcome,[15],inactive
Cc1ccc(N)c(N)c1,outcome,[1],inactive
same,outcome,[2],inactive
same,outcome,[3],inactive
same,outcome,[4],inactive
same,outcome,[5],inactive
same,outcome,[6],inactive
same,outcome,[7],inactive
same,outcome,[8],inactive
same,AC50,[9],1.68 µM (active)
same,outcome,[10],inactive
same,outcome,[11],inactive
same,AC50,[16],80.4 µM (active)
same,AC50,[12],18.9 µM (active)
same,AC50,[13],23.4 µM (active)
same,AC50,[14],22.7 µM (active)
same,outcome,[15],inactive
Brc1ccc(Oc2ccccc2)cc1,outcome,[1],inactive
same,outcome,[2],inactive
same,outcome,[3],inactive
same,outcome,[4],inactive
same,outcome,[5],inactive
same,outcome,[6],inactive
same,outcome,[7],inactive
same,outcome,[8],inactive
same,outcome,[11],inactive
same,AC50,[16],44.7 µM (active)
same,outcome,[12],inactive
same,outcome,[13],inactive
same,outcome,[14],inactive
same,outcome,[15],inactive
CCN(CC)CCO,outcome,[1],inactive
same,outcome,[2],inactive
same,outcome,[3],inactive
same,outcome,[4],inactive
same,outcome,[5],inactive
same,outcome,[17],inactive
same,outcome,[6],inactive
same,outcome,[7],inactive
same,outcome,[8],inactive
same,outcome,[18],inactive
same,outcome,[19],inactive
same,outcome,[11],inactive
same,outcome,[15],inactive
Nc1ccc(Cl)cc1N,outcome,[1],inactive
same,outcome,[2],inactive
same,outcome,[3],inactive
same,outcome,[4],inactive
same,outcome,[5],inactive
same,outcome,[17],inactive
same,outcome,[6],inactive
same,outcome,[7],inactive
same,AC50,[18],20.9 µM (active)
same,AC50,[19],50 µM (active)
same,AC50,[9],13.1 µM (active)
same,outcome,[10],inactive
same,outcome,[11],inactive
same,AC50,[16],15 µM (active)
same,AC50,[15],44.8 µM (active)
C[C@]12C=CC3=C4CCC(=O)C=C4CC[C@H]3[C@@H]1CC[C@@H]2O,outcome,[1],inactive
same,outcome,[2],inactive
same,outcome,[3],inactive
same,outcome,[4],inactive
same,outcome,[5],inactive
same,outcome,[17],inactive
same,outcome,[6],inactive
same,outcome,[7],inactive
same,outcome,[8],inactive
same,AC50,[18],16.1 µM (active)
same,outcome,[19],inactive
same,AC50,[9],7.23 µM (active)
same,AC50,[10],6.42 µM (active)
same,outcome,[11],inactive
same,AC50,[16],31 µM (active)
same,AC50,[15],118 µM (active)
CN(C)c1ccccc1,outcome,[1],inactive
same,outcome,[2],inactive
same,outcome,[3],inactive
same,outcome,[4],inactive
same,outcome,[5],inactive
same,outcome,[6],inactive
same,outcome,[7],inactive
same,outcome,[8],inactive
same,AC50,[9],22.7 µM (active)
same,outcome,[11],inactive
same,outcome,[15],inactive
